Screens from PubChem BioAssay.
The list is not random: actives were taken first. Their share in the collection is about 15%.
SARS PLpro yeast: blocks SARS-CoV papain-like protease in a yeast assay | S. cerevisiae expressing SARS-CoV PLpro, growth rescue | Potency, µM (top dose mostly 32.9 µM), for the others: at the top dose activity, positive = growth rescue, most hits filed as activators | actives 0.19% (n = 330,000); calls by dose curve; also: potency is read from the fitted curve at half-maximal effect; 0% is about no effect; nearly all actives have a fitted effect of over 55% in size
Sm TGR block: blocks Schistosoma mansoni thioredoxin glutathione reductase. purified TGR, DTNB reduction, TNB absorbance 405 nm. Q962Y6. Potency, µM (top dose mostly 114 µM), for inactives: at the highest dose activity change, negative = inhibition, most hits filed as inhibitors. AID 485364. actives 3% (n = 360,000); also: potency is read from the fitted curve at half-maximal effect; % is scaled to controls: 0 for no effect and ±100 for the full control effect; nearly all actives have a fitted effect of over 60% in size
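TGR 20 nM + NADPH 100 uM (dispensed conc.), cpd preinc 15 min RT; start with NADPH (500 uM addition) then DTNB (15 mM addition). Kinetic TNB absorbance, 405 nm filter. Four-parameter Hill fit across titration.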
Pf growth 96h: P. falciparum growth inhibition at 96 hours. actives 6.9% (n = 320,000). P. falciparum luciferase reporter growth, 96 h. Potency, µM (series often up to 28.7 µM), without a hit: top-dose activity change, negative = inhibition, most hits filed as inhibitors. AID 504834; also: potency is read from the fitted curve at half-maximal effect; % is scaled to controls: 0 for no effect and ±100 for the full control effect
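Two-generation exposure (96 h) targets delayed-death phenotype. Reporter parasites carrying integrated firefly luciferase, in red cells at 2% hematocrit and 0.05% parasitemia final, kept at 37 C, 5% CO2; luminescence loss indicates inhibition.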
HCV inhibitor: inhibitors of hepatitis C virus infection. Potency, µM (titrated, usually from 41.8 µM), without a hit: top-dose activity change, negative = inhibition, hits mostly inhibitors. actives 3.4% (n = 340,000). Huh7.5.1 HCVcc-Cre infection, luciferase reporter, 44 h; also: potency is read from the fitted curve at half-maximal effect; % is scaled to controls: 0 for no effect and ±100 for the full control effect
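Whole-lifecycle infectious HCVcc-Cre system; cells 1,000/well, compound then virus (~0.5 moi) added 4 h after plating, 44 h culture. Luciferase read 15 sec following 15 min substrate incubation, room temp.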
HCMV antiviral: blocks human cytomegalovirus replication; HFF cells, HCMV-luciferase reporter, 72 h; stronger effect = lower value; activity change, negative = inhibition, % at 57.5 µM; actives 4.5% (n = 410,000); in the data active = activity change below about -60%; inconclusive = no clear call, values can overlap the other calls; inactive = above about -39%; also: % is scaled to controls: 0 for no effect and ±100 for the full control effect
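Two-dose cell screen: HFF monolayers treated with compounds and infected with luciferase-expressing HCMV at 1 PFU/cell, 72 h at 37C, then lysed for luciferase measurement.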
Pf growth 48h: inhibits P. falciparum growth in the first generation, 48 h; P. falciparum luciferase growth in erythrocytes, 48 h; actives 5.9% (n = 310,000); Potency, µM (series often up to 28.7 µM), for the others: at the top dose activity change, negative = inhibition, hits mostly inhibitors; also: potency is read from the fitted curve at half-maximal effect; % is scaled to controls: 0 for no effect and ±100 for the full control effect
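Compounds are pin-transferred into medium, infected erythrocytes (2% hematocrit, 0.1% parasitemia final) are added, and plates sit one parasite generation at 37 C in 5% CO2. Detection reagent is then added and luminescence measured.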
Active calls of the source: *; [ ] = another dose, or the depositor's remark. Unless noted, calls follow the shape of the dose curve; as a rule, active = well fitted curve in the direction sought with a large enough effect; inconclusive = small, poorly fitted or top-dose-only effect, or another doubt; inactive = no such curve, though single readings can be large; an effect the other way counts as inactive or inconclusive.

O=C1/C(=C/c2ccco2)SC(=S)N1CCC(=O)N1CCCCC1CCO (centres undefined) was read as SARS PLpro yeast 15%, Sm TGR block 22µM*, Pf growth 96h inconclusive, HCV inhibitor 2%, HCMV antiviral -92* and Pf growth 48h inconclusive.
`CCC1=Nc2cc(C(=O)NC3CCCC3)ccc2Sc2ccc(Br)cc21` gave Sm TGR block -4% and HCMV antiviral inconclusive.
CCOc1nc2cccc(C(=O)O)c2n1Cc1ccc(-c2ccccc2-c2nn[nH]n2)cc1 was read as Pf growth 96h 2.1µM*, HCMV antiviral 3 and Pf growth 48h inconclusive.
For CCn1cc(C(=O)O)c(=O)c2ccc(C)nc21 the results were SARS PLpro yeast 0%, Sm TGR block 6%, Pf growth 96h 5%, HCV inhibitor 0%[8.37 µM], HCMV antiviral 83 and Pf growth 48h 5%.
For Cc1ccc(S(=O)(=O)N2CC(=O)N3CCN(CCN)C3C2)cc1 (centres undefined) the results were SARS PLpro yeast 2%, HCV inhibitor 0% and HCMV antiviral -12.
Screening CCn1c(=O)c2c(n3c(=S)[nH]nc13)-c1ccccc1CC21CCCCC1 returned SARS PLpro yeast -2%, Sm TGR block -8%, Pf growth 96h 2%, HCV inhibitor 15%, HCMV antiviral -28 and Pf growth 48h -2%.
CC(=O)Nc1nc(-c2ccccc2)c(-c2ccccc2)o1 was read as SARS PLpro yeast -5%, Sm TGR block -10%, Pf growth 96h 43%, HCV inhibitor -14%, HCMV antiviral -3 and Pf growth 48h 18%.
For Cc1ccc(/C=N/NC(=O)c2c[nH]c3ccccc23)s1 the results were SARS PLpro yeast 1%, Sm TGR block 2%, Pf growth 96h 3%, HCV inhibitor -2%, HCMV antiviral -72* and Pf growth 48h 47%.
`CC1(C)CNc2cc([N+](=O)[O-])ccc2S1` gave SARS PLpro yeast -2%, Pf growth 96h -29%, HCV inhibitor -17%, HCMV antiviral 9 and Pf growth 48h inconclusive.
`O=[N+]([O-])c1ccc(-c2csc(N3CCc4ccccc4C3)n2)cc1` gave SARS PLpro yeast -2%, Sm TGR block 5%, Pf growth 96h 7%, HCV inhibitor 7%, HCMV antiviral -7 and Pf growth 48h 0%.
C=CCOc1ccc(CNc2ccc(NC(=O)CC(C)C)cc2)cc1OC was read as SARS PLpro yeast 2%, Sm TGR block -21%, Pf growth 96h inconclusive, HCV inhibitor inconclusive, HCMV antiviral -23 and Pf growth 48h -17%.
`CC[C@@H](C(=O)[C@@H](C)[C@@H](O)[C@H](C)CCc1ccc(C)c(O)c1C(=O)O)[C@H]1O[C@](CC)([C@H]2CC[C@](O)(CC)[C@H](C)O2)C[C@@H]1C` gave SARS PLpro yeast -29%, Sm TGR block 5%, Pf growth 96h inconclusive, HCV inhibitor 1.8µM*, HCMV antiviral -99* and Pf growth 48h 0.093µM*.
`Cc1ccc(C(=O)O/N=C(\N)c2ccccn2)cc1C` gave SARS PLpro yeast -19%, Sm TGR block -9%, Pf growth 96h 105%, HCV inhibitor 23%, HCMV antiviral inconclusive and Pf growth 48h -92%.
For C=CCn1c(CSc2nc3ccccc3s2)nnc1SCC(=O)NCc1ccccc1 the results were SARS PLpro yeast -2%, Sm TGR block -11%, Pf growth 96h 10µM*, HCV inhibitor -1% and HCMV antiviral 3.
`COc1ccc(CNC(=O)C2CCN(S(=O)(=O)N3CCCCC3)CC2)cc1` gave SARS PLpro yeast 1%, Sm TGR block 0%, Pf growth 96h 25%, HCV inhibitor 9%, HCMV antiviral 0 and Pf growth 48h 15%.
CN(C)S(=O)(=O)N1CCC(Oc2cccc(C(=O)NC3CCOC3)c2)CC1 (centres undefined) was read as SARS PLpro yeast 5%, Sm TGR block 9%, Pf growth 96h 15%, HCV inhibitor -5%, HCMV antiviral 10 and Pf growth 48h 23%.
Screening O=C(N/N=C/c1ccc[nH]1)c1cccc(Br)c1 returned SARS PLpro yeast -8%, Sm TGR block -7%, Pf growth 96h 13%, HCV inhibitor 4.5µM*, HCMV antiviral inconclusive and Pf growth 48h 2%.
C=C1CC[C@@H]2[C@](C)(CCC[C@@]2(C)/C=C/[C@@H](O)C(C)(C)O)[C@H]1CC(=O)NCCS(=O)(=O)O was read as HCV inhibitor -9%[8.37 µM] and HCMV antiviral 70.
Screening COc1ccc(N=C2NC(=O)/C(=C/C=C/c3ccccc3)S2)cc1 returned SARS PLpro yeast -4%, Sm TGR block -6%, Pf growth 96h 6.6µM*, HCV inhibitor inconclusive, HCMV antiviral -40 and Pf growth 48h 7.4µM*.
COc1ccc(/C=C/C(=O)Nc2ccc3nc4c(c(Nc5ccccc5OC)c3c2)CCCC4)cc1 was read as Sm TGR block -1% and HCMV antiviral -102*.
`O=C(CSc1ccc(-c2cccnc2)nn1)Nc1ccc(Br)cc1` gave SARS PLpro yeast -1%, Sm TGR block -23%, Pf growth 96h inconclusive, HCV inhibitor 13µM*, HCMV antiviral inconclusive and Pf growth 48h -17%.
Screening COc1ccc(S(=O)(=O)N2CCCC2CNC(=O)C(=O)NCc2ccccc2Cl)cc1 (centres undefined) returned SARS PLpro yeast 2%, Sm TGR block -4%, Pf growth 96h 9.3µM*, HCV inhibitor inconclusive, HCMV antiviral -19 and Pf growth 48h inconclusive.
Screening Cc1ccc(NC(=O)C2=COCCO2)cc1S(=O)(=O)N1CCOCC1 returned SARS PLpro yeast -5%, Sm TGR block -4%, Pf growth 96h -8%, HCV inhibitor 35%, HCMV antiviral -26 and Pf growth 48h inconclusive.
Screening CC(=O)COc1ccc2oc(=O)cc(-c3cc4ccccc4o3)c2c1 returned SARS PLpro yeast -8%, Sm TGR block 20%, Pf growth 96h inconclusive, HCV inhibitor 14µM*, HCMV antiviral -11 and Pf growth 48h -4%.
`CCOc1c(Cl)cc(CNCC(O)c2ccccc2)cc1OC` (centres undefined) gave SARS PLpro yeast 1%, Sm TGR block 10%, Pf growth 96h 31%, HCV inhibitor -28%, HCMV antiviral -7 and Pf growth 48h 4.1µM*.
